# Measured values from PubChem BioAssay AID624464 (National Center for Advancing Translational Sciences (NCATS), 2012).
# The whole screen tested about 360,000 compounds, of which about 810 (0.23%) were called active. The sample as a whole holds a higher share of actives than the screen did. Unmarked numbers belong to inactive results. No stated cut-off is given here; in the data, active means potentiation above about 50%; inconclusive means mostly about 30% to 49%; inactive means weaker than that.
# Biological target: D(2) dopamine receptor (Homo sapiens) (UniProt P14416)
# Sequence (P14416 whole entry, looked up): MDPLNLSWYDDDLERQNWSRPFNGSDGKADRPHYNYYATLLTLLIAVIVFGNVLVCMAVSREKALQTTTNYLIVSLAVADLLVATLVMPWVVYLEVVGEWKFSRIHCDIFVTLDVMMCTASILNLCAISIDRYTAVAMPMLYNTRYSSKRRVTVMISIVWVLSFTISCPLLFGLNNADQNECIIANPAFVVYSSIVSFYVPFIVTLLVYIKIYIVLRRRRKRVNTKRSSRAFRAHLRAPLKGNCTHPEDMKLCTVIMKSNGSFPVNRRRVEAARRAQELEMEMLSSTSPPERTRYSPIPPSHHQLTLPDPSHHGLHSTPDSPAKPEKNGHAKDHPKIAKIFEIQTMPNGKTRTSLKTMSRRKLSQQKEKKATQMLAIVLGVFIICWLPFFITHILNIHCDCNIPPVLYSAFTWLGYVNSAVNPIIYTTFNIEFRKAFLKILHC
# Assay: Beta-Arrestin HTS for Positive Allosteric Modulators of the Human D2 Dopamine Receptor: Potentiators
# Settings: DiscoveRx D2 beta-arrestin cells, luminescence, 90 min; stronger effect = higher value; 100% = 57 uM dopamine signal
# Excerpt: There is great interest in identifying small molecule ligands for G-protein coupled receptors (GPCRs) as nearly 50% of all FDA-approved drugs target these important receptor proteins. […] Amongst the dopamine receptors (DARs), the D2 is arguably one of the most validated drug targets in neurology and psychiatry. For instance, all receptor-based antiparkinsonian drugs primarily work via stimulating the D2 DAR, whereas all FDA-approved antipsychotic agents are antagonists of this receptor. The D2 DAR is also therapeutically targeted in other disorders such as restless legs syndrome, tardive dyskinesia, Tourette's syndrome, and hyperprolactinemia.
# To this end, a miniaturized qHTS screen was developed to be screened against the Molecular Libraries Small Molecule Repository (MLSMR). This assay seeks to identify potentiators against the D2 DAR.
# NIH Molecular Libraries Probe Production Network [MLPCN]
# NIH Chemical Genomics Center [NCGC]
# PI Name: David Sibley, National Institutes of Neurological Disorders and Stroke
# DiscoveRx D2 cells were thawed from frozen stock and seeded at 2,100 cells/ 3 uL/well media (DiscoveRx Plating Reagent 2) with MultiDrop Combi dispenser (Thermo Scientific, Logan, UT) onto white tissue culture treated 1536-well Aurora plates (Brooks Automation, Chelmsford, MA) and allowed to attach overnight at 37 deg C, 5% CO2. Next, 23 nL/well of compound solutions in DMSO were added with a pintool transfer (Kalypsis, San Diego, CA). As the positive control, 1 uL/well dopamine (EC100, 57 uM final concentration) diluted in buffer (HBSS + 10 mM HEPES + SMB + 0.1 %Tween-20) was dispensed to 1 column of each plate. EC20 (Dopamine at 50 nM final concentration) was dispensed to the rest of the plate except columns 1 &2 which were used as negative control (EC=0, buffer only), 1 uL/well as well. The cells were stimulated by compounds and dopamine for 90 minutes at 37 deg C, 5% CO2, after which 1.5 uL/well of DiscoveRx detection reagent was added with BioRAPTR FRD dispenser. The detection reagent was prepared by mixing of Galacton Star Substrate, Emerald II solution and PathHunter buffer (supplied by the assay kit) together at 1:5:19 proportion accordingly just prior to dispensing. The plates were incubated at ambient temperature for 1 hour and then the luminescent signal was read on ViewLux plate reader (PerkinElmer, Waltham, MA).
row,SMILES,potentiation
1,COc1cccc(CNC(=O)Cn2c(=O)oc3cc(S(=O)(=O)N4CCCCC4)ccc32)c1,-3.62%
2,N/C(=N\OC(=O)c1ccc2c(c1)OCO2)c1ccc(Br)cc1,24.5%
3,Cc1ccc(S(=O)(=O)n2cccc2CO)cc1,-0.194%
4,CC(C)Cc1nnc(NC(=O)CCC(=O)Nc2ccc3cn[nH]c3c2)s1,-12.9%
5,Cc1nn(CC(=O)Nc2ccc(C#N)cc2)c(C)c1[N+](=O)[O-],-8.67%
6,CCCCn1c(N)c(N(CCC(C)C)C(=O)c2ccc(COc3ccccc3)o2)c(=O)[nH]c1=O,-0.984%
7,CCOCC(=O)Nc1ncc(S(=O)(=O)c2ccc([N+](=O)[O-])cc2)s1,24.1%
8,CCOC(=O)C1C(c2ccc(O)cc2)NC(=O)NC1(O)C(F)(F)F (stereo not drawn),-0.717%
9,COCCn1c(=NC(=O)c2ccccc2[N+](=O)[O-])sc2cc(S(C)(=O)=O)ccc21,74.4% (active)
10,CCOC(=O)c1cc2c(=O)[nH]c(C(Cl)(Cl)Cl)nc2o1,7.93%
11,CC1(C)CC(=O)C(C=NCc2cccnc2)=C(O)C1,0.0734%
12,CC1(C)CCSC(/C=C/c2ccccc2)=N1,-38.8%
13,Cc1cccc(CNC(=O)c2sc(=O)n(Cc3ccccc3C)c2C)c1,-5.51%
14,Cc1cc(C)cc(C(=O)N(CCc2ccccc2)C2=CC3CCC(C2)N3C)c1 (stereo not drawn),-8.31%
15,CCOC(=O)CSc1nc2ccc(C)cc2n2cnnc12,0.488%
16,NC(N)=Nc1nc(-c2ccccc2)c2cc(Cl)ccc2n1,-62.5%
17,CCOC(=O)CSc1nnc(NC(=O)C2CC(=O)N(c3ccc(F)cc3)C2)s1 (stereo not drawn),-2.95%
18,Cc1ccc(CN(N=Nc2nonc2N)c2nonc2N)c(C)c1,25.8%
19,Cc1cc(C)n(CC(=O)Nc2ccc([N+](=O)[O-])cc2)n1,70.7% (active)
20,Cc1coc2c(O)cc3c(c12)OC1(N2CCCCC2)C(=O)NCCCC31 (stereo not drawn),70.8% (active)
21,O=C(NCc1cc(F)cc(C(F)(F)F)c1)C1CCC(=O)N(C2CCCC2)C1 (stereo not drawn),2.66%
22,CCOC(=O)CN(C(=O)COc1nc(C)cc(C)c1C#N)c1ccc(Cl)cc1,-3.59%
23,CCCc1nnc(SCC(=O)N2C(C)CCCC2C)n1CC (stereo not drawn),-7.75%
24,CN1CCC2(CC1)NC(=O)NC2=O,11.5%
25,Cc1ccc(S(=O)(=O)N2CCOCC2)cc1C(=O)NC(=S)N(Cc1ccccc1)C(C)C,10.6%
26,NC(=O)c1cc(S(=O)(=O)N2CCCC2)ccc1OCc1ccc(F)cc1,-13.4%

row,SMILES,potentiation
1,CN(CC(=O)Nc1c(Cl)cccc1Cl)C(=O)CC1OC(=O)c2ccccc21 (stereo not drawn),-2.61%
2,CCCCC(=O)Nc1nnc(S(=O)(=O)N(C)Cc2ccco2)s1,-7.89%
3,COc1cccc(-c2cnc(OC(C)(C)C)nc2OC(C)(C)C)c1,-5.2%
4,O=C1Oc2ccccc2C(=O)/C1=C/c1ccccc1O,1.41%
5,C=CCSc1ccc(S(=O)(=O)N2CCN(C)CC2)cn1,-3.17%
6,Cc1ccc(NC(=O)CN(C)S(=O)(=O)c2cnc[nH]2)cc1C,-13%
7,COc1cccc(N=c2oc3c(C)ncc(CO)c3cc2C(N)=O)c1,-0.831%
8,COc1cccc(NC(=O)C2(C)CCN2Cc2ccccc2Cl)c1 (stereo not drawn),-7.17%
9,N#C/C(=C\c1ccccc1C(F)(F)F)C(=O)Nc1ccccc1F,57.7% (active)
10,COC(=O)CSc1ccc2nnc(CCNS(=O)(=O)c3ccc(C)cc3)n2n1,71.3% (active)
11,Cc1ccc(NC(=O)COC(=O)CN2CCCCCC2=O)c(C)c1,-1.65%
12,COC(=O)C(NC(=O)c1ccc(OC)cc1)(Nc1ncc(S(=O)(=O)c2ccc([N+](=O)[O-])cc2)s1)C(F)(F)F (stereo not drawn),65.4% (active)
13,CCOc1ccc(N2C(=O)CC(N(O)c3ccccc3)C2=O)cc1 (stereo not drawn),51.5% (active)
14,CC1(C)C(=O)CCC2(C)C1=CCC1C2C(=O)CC2(C)C1CCC2(O)C(=O)CO (stereo not drawn),-30.8%
15,Cc1ccc2c(c1)C(O)(CC(=O)c1cccnc1)C(=O)N2 (stereo not drawn),-30%
16,COc1ccc(OC)c(S(=O)(=O)N2CCCC(C(=O)N3CCC(C(N)=O)CC3)C2)c1 (stereo not drawn),7.76%
17,O=C(COC(=O)c1cc(-c2cccs2)nn1-c1ccccc1)Nc1cc([N+](=O)[O-])ccc1Cl,-0.407%
18,Cc1ccc(NC(=O)CS(=O)CC(=O)N(c2ccccc2)C(C)C(=O)NC2CCCC2)cc1 (stereo not drawn),-14.4%
19,O=S(=O)(Cc1cc(Cl)nc(-c2cccnc2)n1)c1ccccc1,11.9%
20,CC(OC(=O)c1ccccc1NCCO)C(=O)Nc1ccnn1C(C)C (stereo not drawn),-3.07%
21,COc1ccc(C(=O)n2nc(-c3ccc(Cl)cc3)nc2N)cc1OC,-7.87%
22,CCOC(=O)c1cc(-c2sc(NC(=O)c3ccccc3)nc2C)n(-c2ccc(Br)cc2)n1,2.35%
23,OCC[C@H]1C[C@@H](O)[C@H](O)[C@@]2(OCCc3ccccc32)O1,-8.36%
24,COC(=O)[C@]1(C)N[C@H](c2ccc(-c3ccc(Cl)c(Cl)c3)cc2)[C@@H]2C(=O)N(C)C(=O)[C@@H]21,-3.41%
25,CCCCN1C(=S)NC[C@@H]1C(C)CC (stereo partly drawn),-1.6%
26,COc1ccc(N(C(=O)c2cccnc2)S(=O)(=O)c2ccc(OC)c(OC)c2)cc1,0.917%

row,SMILES,potentiation
1,CC1=NN(c2ccc(Cl)c(C(=O)O)c2)C(=O)/C1=C/c1ccc(-c2ccccc2[N+](=O)[O-])o1,-7.86%
2,CC(C)S(=O)(=O)c1csc(NC(=O)Nc2ccc(Cl)cc2)c1Cl,-6.65%
3,N#Cc1ccc(COC(=O)Cn2nnc(-c3ccccc3)n2)cc1,-0.341%
4,Cc1ccccc1NC(=O)c1nn(-c2ccc(F)c(F)c2)ccc1=O,-20.8%
5,CC(=O)CC[C@@H](C)O[C@@H]1OC(C)[C@H](O)CC1O (stereo partly drawn),-9.1%
6,O=C1NC(=O)C(c2ccc(Cl)cc2)N1 (stereo not drawn),-7.09%
7,COC(=O)c1cccnc1NC(=S)NC(C)C,2.31%
8,Cc1ccc(S(=O)(=O)NCCc2nnc3ccc(SCc4cccnc4)nn23)cc1,-34.2%
9,O=C1Nc2ccc(Br)cc2/C1=N/N=C/C1=C(N2CCOCC2)C(=C\c2ccccc2)/CC1,-26.8%
10,CC(=O)Nc1cc(-c2ccc(N3CCN(C)CC3)cc2)cn2c(-c3cccc(C(=O)N(C)C)c3)cnc12,-8.12%
11,O=C(Oc1ccccc1C(=S)N1CCCCC1)c1cc([N+](=O)[O-])cc([N+](=O)[O-])c1,58.7% (active)
12,CCc1ccnc(NC(=O)Nc2ccc(OCc3ccccc3)cc2)c1,-1.75%
13,CC(=O)NC1=NC(=O)CS1,-7.96%
14,CCC(C)c1ccccc1NC(=O)CN(C)CC(=O)Nc1ccccc1SC (stereo not drawn),1.68%
15,O=C(Nc1ccc2cn[nH]c2c1)c1ccc(S(=O)(=O)N2CCOCC2)cc1,-3.76%
16,COc1ccc(CCn2ccc(O)c(Cc3ccc(Cl)cc3Cl)c2=O)cc1OC,-38.7%
17,C[C@@H](NC(=O)[C@@H]1Cc2ccccc2CN1)C(=O)NC1CCCC1,-3.01%
18,COc1ccc(C(=O)C[n+]2ccc(N)c(C)c2C)cc1,-3.23%
19,CC1CCN(C(=S)c2cccc([N+](=O)[O-])c2)CC1,-3.98%
20,COc1ccccc1CNC(=O)c1cc(-c2cc(Cl)ccc2C)n[nH]1,-2.11%
21,CCCC(=O)N1c2ccc(-c3csc(N)n3)cc2CC1C (stereo not drawn),-21.2%
22,CC1(C)NC(=O)N(CC(=O)Nc2cc(C(F)(F)F)cc(C(F)(F)F)c2)C1=O,1.66%
23,CN(Cc1ccccc1)C(=O)COC(=O)/C=C/c1ccc2c(c1)OCO2,-10.6%
24,COc1cccc2oc(CCc3ccccc3)cc(=O)c12,-6.37%
25,Cc1ccc(S(=O)(=O)N2CCN(C(=O)c3cc(S(=O)(=O)N4CCOCC4)ccc3F)CC2)cc1,0.45%
26,CC(C)(C)C(=O)OCc1nc(-c2ccc(O)c(O)c2)cs1,70.4% (active)
